# Data taken from PubChem BioAssay (NCATS).
# “And” between values parts separate entries of the source, which are not always exact repeats. Equal entries are not always repeated. Results filed as inconclusive are left out. A call without a number means that no potency is given here. The source made the active and inactive calls. Unless noted, calls follow the shape of the dose curve; as a rule, active = well fitted curve in the direction sought with a large enough effect; inconclusive = small, poorly fitted or top-dose-only effect, or another doubt; inactive = no such curve, though single readings can be large; an effect the other way counts as inactive or inconclusive.
# Key:
# [1] = target: Glutathione peroxidase 1 (Homo sapiens) (UniProt P07203); experiment: Primary qHTS Assay for Inhibitors of Recombinant Selenoprotein Glutathione Peroxidase 1 (GPX1) (AID 1845191); also: nearly all actives have a fitted effect of over 65% in size; also: potency is read from the fitted curve at half-maximal effect
# Glutathione peroxidase 1 (Homo sapiens), sequence (P07203 whole entry, looked up): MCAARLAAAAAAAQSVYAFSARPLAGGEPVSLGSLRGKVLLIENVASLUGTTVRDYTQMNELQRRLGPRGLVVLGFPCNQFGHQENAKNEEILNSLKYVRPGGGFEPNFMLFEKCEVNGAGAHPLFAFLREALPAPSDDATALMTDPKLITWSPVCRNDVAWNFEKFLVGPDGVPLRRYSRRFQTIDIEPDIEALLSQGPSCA
# Method in brief: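 GPX1 10 nM, GR 100 nM, GSH 1 mM, NADPH 0.5 mM, CHP 0.5 mM (final). 30-min cpd preincubation, RT. Ex340/Em450 read t=0, t=15 min.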
# [2] = target: Phospholipid hydroperoxide glutathione peroxidase GPX4 (Homo sapiens) (UniProt P36969); experiment: Primary qHTS Assay for Inhibitors of Recombinant Selenoprotein Glutathione Peroxidase 4 (GPX4) (AID 1845192); also: nearly all actives have a fitted effect of over 65% in size; also: potency is read from the fitted curve at half-maximal effect
# Phospholipid hydroperoxide glutathione peroxidase GPX4 (Homo sapiens), sequence (P36969 whole entry, looked up): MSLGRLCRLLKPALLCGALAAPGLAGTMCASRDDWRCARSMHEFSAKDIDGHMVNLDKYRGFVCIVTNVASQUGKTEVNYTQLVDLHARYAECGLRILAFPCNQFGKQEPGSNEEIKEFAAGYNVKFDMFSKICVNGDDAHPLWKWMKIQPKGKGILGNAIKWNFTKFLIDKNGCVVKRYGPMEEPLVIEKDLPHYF
# Method in brief: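 qHTS, GR-coupled: GPX4 200 nM + cpd 30 min RT → GSH 1 mM, NADPH 0.5 mM, GR 100 nM → CHP 0.5 mM start; fluor 340/450 at t0 and t15 min; no-enzyme wells as control.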
# [3] = target: Luciferin 4-monooxygenase (Photinus pyralis) (UniProt P08659); experiment: Primary firefly luciferase (FLuc) qHTS assay for identification of artifact compounds. (AID 1845220); also: nearly all actives have a fitted effect of over 60% in size; also: potency is read from the fitted curve at half-maximal effect
# Method in brief: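 qHTS, 15 min compound preincubation with substrate (10 uM luciferin, 10 uM ATP) at RT, then 10 nM FLuc; 5 min; luminescence; % inhibition vs no-enzyme/DMSO controls, 4-parameter Hill fit.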
# [4] = Primary fluorescence-based thiol-reactive (MSTI) qHTS assay for identification of artifact compounds. (AID 1845221); also: nearly all actives have a fitted effect of over 65% in size; also: potency is read from the fitted curve at half-maximal effect
# Method in brief: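 Thiol-reactive compounds detected by quenching of 4 uM MSTI fluorescence (525/598 nm) after 1 h room-temperature dark incubation in PBS pH 7.4, 2% DMSO. qHTS titration; percent inhibition Hill-fitted against Acetyl-MSTI/MSTI controls.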
# [5] = test system: Nanoluciferase (engineered Oplophorus gracilirostris luciferase); experiment: Primary Nanoluciferase (NLuc) qHTS assay for identification of artifact compounds. (AID 1845222); also: series mostly up to about 54 µM
# Method in brief: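 Luminescence read-out of secreted NLuc in S16 cell conditioned medium (1:55); compounds tested with 15 min RT preincubation, then Nano-Glo substrate 1:100, 5 min. % inhibition vs no-enzyme and DMSO controls, 4-parameter Hill fit.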
# [6] = Primary redox qHTS assay for identification of artifact compounds. (AID 1845223)
# Method in brief: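 Redox-cycling detection via DTT (250 uM final) oxidation coupled to Amplex Red (25 uM)/HRP (250 mU/mL) in HBSS. 15 min preincubation plus 30 min after DTT, room temperature. Ex/Em 525/598 nm; 4-parameter Hill fit against DMSO and 10 uM DA3003.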
# [7] = qHTS drug screen for cell cycle checkpoint inhibitors in PARPi-resistant BRCA-mutant ovarian cancer cell lines. (AID 1963452; calls by dose curve; also: potency is read from the fitted curve at half-maximal effect); conditions: PEO1/OlaR viability, CellTiter-Glo luminescence, 96 h; for Z-AUC: stronger effect = lower value
# Method in brief: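 PEO1, PEO4 and PEO1/OlaR ovarian cancer cells, 600 per well, exposed 96 h at 37C to a dilution series. Viability read by CellTiter-Glo luminescence, normalized to DMSO and empty wells; activity summarized as Z-AUC.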
# [8] = measured here: PEO1 parental Z-AUC
Structure (SMILES),Potency [1],Potency [2],Potency [3],Potency [4],Potency [5],Potency [6],Potency [7],"Z-AUC [7, 8]",Z-AUC ([7]; measured here: PEO4 Z-AUC),Z-AUC [7]
CCN1CCN(Cc2ccc(NC(=O)Nc3ccc(Oc4cc(NC)ncn4)cc3)cc2C(F)(F)F)CC1,inactive,inactive,inactive,inactive,inactive,inactive,4.9 µM (active),-1.75,-1.71,
Cc1c(NC(=O)c2cc(C(N)=O)nc3cc(F)ccc23)c(C(F)(F)F)nn1Cc1ccc(C#N)cc1,inactive,inactive,inactive,inactive,inactive,inactive,,-1.49,-1.92,-2.01 (inactive)
COc1cc2ncnc(Nc3cccc(Cl)c3F)c2cc1OC(=O)N1CCN(C)C[C@H]1C,inactive,inactive,inactive,inactive,inactive,inactive,,-1.08,-1.14,-0.739 (inactive)
CCNCc1nc2c(N)nc3ccccc3c2n1CC(C)(C)O,inactive,inactive,inactive,inactive,inactive,inactive,,0.65,0.404,-0.12 (inactive)
O=C(NOCC(O)CO)c1ccc(F)c(F)c1Nc1ccc(I)cc1F (stereo not given),inactive,inactive,inactive,inactive,inactive,inactive,,-1.32,-0.907,-1.69 (inactive)
CCO[C@@H]1OC(=O)C[C@@H]1NC(=O)[C@@H]1CCCN1C(=O)[C@@H](NC(=O)c1ccc(N)c(Cl)c1)C(C)(C)C,inactive,inactive,inactive,inactive,inactive,inactive,,0.457,0.143,0.612 (inactive)
CNCc1ccc(-c2cc(-c3nc(-c4ccc(S(=O)(=O)C(C)C)cc4)cnc3N)on2)cc1,inactive,inactive,inactive,inactive,inactive,inactive,,0.477,0.605,0.146 (inactive)
CO[C@H]1C[C@@H]2CC[C@@H](C)[C@@](O)(O2)C(=O)C(=O)N2CCCC[C@H]2C(=O)O[C@H]([C@H](C)C[C@@H]2CC[C@@H](OP(C)(C)=O)[C@H](OC)C2)CC(=O)[C@H](C)/C=C(\C)[C@@H](O)[C@@H](OC)C(=O)[C@H](C)C[C@H](C)/C=C/C=C/C=C/1C,inactive,inactive,inactive,inactive,inactive,inactive,,0.103,-0.0432,0.099 (inactive)
C[C@H]1Oc2cc(cnc2N)-c2c(nn(C)c2C#N)CN(C)C(=O)c2ccc(F)cc21,inactive,inactive,inactive,inactive,inactive,inactive,,-0.00425 and 0.761,-0.356 and 0.596,0.784 (inactive) and 2.21 (inactive)
O=C(NCc1cccc(O)c1)Nc1nc(-c2ccncc2)cs1,inactive,inactive,inactive,inactive,inactive,inactive,,0.195,-0.295,-0.136 (inactive)
O=C(O)c1ccc(CN2CCC(CN[C@@H]3C[C@H]3c3ccccc3)CC2)cc1,inactive,inactive,inactive,inactive,inactive,inactive,,1.03,0.899,-0.0301 (inactive)
CCn1c(=O)c(-c2ccn[nH]2)cc2c(C)nc(N)nc21,4.09 µM (active),2.55 µM (active),inactive,inactive,inactive,inactive,,-0.106,-0.63,-0.643 (inactive)
CCNC(=O)Nc1ncc(-c2cc(-c3c(C)cc(OC)cc3C)nc(-c3cnccn3)n2)s1,inactive,inactive,inactive,inactive,inactive,inactive,,1.44,1.47,0.457 (inactive)
COCCOc1ccc(N2CCN(CCn3ncc4c3nc(N)n3nc(-c5ccco5)nc43)CC2)cc1,inactive,inactive,inactive,inactive,inactive,inactive,,-0.346,-0.723,-0.648 (inactive)
C[C@H]1[C@H](O)O[C@@H]2O[C@@]3(C)CC[C@H]4[C@H](C)CC[C@@H]1[C@@]24OO3,inactive,inactive,inactive,inactive,inactive,inactive,,0.808,1.02,1.05 (inactive)
NC(=O)[C@H]1CCS[C@@H]2C[C@]3(CCCN3C(=O)Cc3ccc(NC(=O)COc4ccc(Cl)cc4Cl)cc3)C(=O)N12,inactive,inactive,inactive,inactive,inactive,inactive,,0.014,0.0247,-0.482 (inactive)
CNC(=O)c1cc(Oc2ccc3nc(N[C@@H]4CCCC[C@H]4O)sc3c2)ccn1,inactive,inactive,12 µM (active),inactive,inactive,inactive,,-0.612,-0.476,-0.222 (inactive)
NC[C@@](O)(c1ccc(Cl)cc1)c1ccc(-c2cn[nH]c2)cc1,inactive,inactive,inactive,inactive,inactive,inactive,13.8 µM (active),-1.09,-1.28,
CN[C@@H]1[C@H](O[C@H]2[C@H](O[C@@H]3[C@@H](O)[C@H](O)[C@@H](N=C(N)N)[C@H](O)[C@H]3N=C(N)N)O[C@@H](C)[C@]2(O)C=O)O[C@@H](CO)[C@H](O)[C@H]1O,inactive,inactive,inactive,inactive,inactive,inactive,,0.947,1.26,1.52 (inactive)

Structure (SMILES),Potency [1],Potency [2],Potency [3],Potency [4],Potency [5],Potency [6],Potency [7],"Z-AUC [7, 8]",Z-AUC ([7]; measured here: PEO4 Z-AUC),Z-AUC [7]
Cc1cc(Nc2cc(N3CCN(C)CC3)nc(/C=C/c3ccccc3)n2)n[nH]1,inactive,inactive,inactive,inactive,inactive,inactive,0.49 µM (active),-1.58,-1.32,
C=C1C(=O)O[C@H]2[C@H]1CC/C(C)=C/CC[C@@]1(C)O[C@@H]21,inactive,inactive,inactive,inactive,inactive,inactive,,0.881,0.819,1.08 (inactive)
CC1=C(CO)C(=O)O[C@@H]([C@@H](C)[C@H]2CC[C@H]3[C@@H]4C[C@H]5O[C@]56[C@@H](O)C=CC(=O)[C@]6(C)[C@H]4CC[C@]23C)C1,inactive,inactive,inactive,inactive,inactive,inactive,,-1.83,-1.49,-1.4 (inactive)
CC(O)c1cc(C(=O)N[C@@H](C)Cn2ccc(-c3ccc(C#N)c(Cl)c3)n2)n[nH]1 (stereo not given in full),inactive,inactive,inactive,inactive,inactive,inactive,,-0.668,-0.279,-0.266 (inactive)
CC(C)(C)NC(=O)[C@@H](c1cccnc1)N(C(=O)c1ccco1)c1ccc(C(C)(C)C)cc1,inactive,inactive,inactive,inactive,,inactive,,,,
C[C@H](Nc1ncnc2nc[nH]c12)c1cc2ccc(F)cc2nc1-c1ccccn1,inactive,inactive,inactive,inactive,inactive,,,-0.257,0.432,-0.541 (inactive)
COCCOc1cnc2ccn([C@H](C)c3nnc4c(F)cc(-c5cnn(C)c5)cn34)c(=O)c2c1,inactive,inactive,inactive,inactive,inactive,,,0.929,1.44,1.14 (inactive)
Cc1cc(C)c(CNC(=O)c2cc(-c3ccc(CN4CCOCC4)cc3)cc3c2cnn3C2CCCC2)c(=O)[nH]1,inactive,inactive,inactive,inactive,,inactive,,-0.591,0.1,0.564 (inactive)
O=C(OCC1=CC(O)C2C=CO[C@@H](O[C@@H]3O[C@H](CO)[C@@H](O)[C@H](O)[C@H]3O)C12)c1ccccc1 (stereo not given in full),inactive,inactive,inactive,,inactive,,,,,
COc1ccc(Cl)c(Nc2nc3ccccc3nc2NS(=O)(=O)c2cccc(NC(=O)C(C)(C)N)c2)c1,inactive,inactive,inactive,inactive,inactive,,,0.542,0.742,-0.00434 (inactive)
CCOC(=O)c1cc(C#N)c(N2CCC(C(=O)NS(=O)(=O)Cc3ccccc3)CC2)nc1C,inactive,inactive,inactive,inactive,,inactive,,,,
COc1cccc(Nc2ncnn3ccc(CN4CC[C@@H](N)[C@H](O)C4)c23)c1,inactive,inactive,inactive,inactive,inactive,,2.19 µM (active),-1.46,-1.16,
COc1cc(Br)c(S(=O)(=O)Nc2ccc(C(F)(F)F)c(O[C@@H]3CCN(C)C3)c2)cc1OC,inactive,inactive,inactive,inactive,,inactive,,,,
N#Cc1ccc(C(=O)N2CCC3(CC2)N=C(N)c2c(F)ccc(F)c2N3)cn1,inactive,inactive,inactive,,inactive,,,,,
O=C1NC(=O)C(c2cn(-c3ccccc3)nc2-c2ccc(F)cc2)N1 (stereo not given),inactive,inactive,inactive,inactive,,inactive,,,,
Cc1ccc(NC(=O)Nc2cc(C(F)(F)F)ccc2F)cc1Nc1ccc2c(c1)NC(=O)/C2=C\c1ccc[nH]1,inactive,inactive,inactive,1.34 µM (active),,inactive,,0.106,0.2,0.377 (inactive)
CCN1CCN(Cc2ccc(Nc3ncc(F)c(-c4cc(F)c5nc(C)n(C(C)C)c5c4)n3)nc2)CC1,inactive,inactive,inactive,inactive,inactive,,,0.712,0.621,0.0865 (inactive)
C=CC(=O)Nc1cc(Nc2ncc(Cl)c(-c3c[nH]c4ccccc34)n2)c(OC)cc1N(C)CCN(C)C,inactive,inactive,inactive,,inactive,,,,,
